High-throughput results deposited in PubChem by Buhrlage Lab, Dana-Farber Cancer Institute and Novartis Institutes for BioMedical Research (Cambridge, Mass).
USP28 inh = inhibitors of human USP28 deubiquitinase; purified USP28, Ub-rhodamine cleavage fluorescence, 30 min; hit rate 3% among 47,000; Ubiquitin carboxyl-terminal hydrolase 28 (Homo sapiens), Q96RU2; inhibition, % at 25 µM
OTUD3 block = inhibitors of human OTUD3 deubiquitinase | AID 1645858, 2021 | hit rate 0.7% among 47,000 | purified OTUD3, Ub-rhodamine fluorescence, 2 h | OTU domain-containing protein 3 (Homo sapiens), Q5T2D3 | inhibition, % at 25 µM
USP30 inh = inhibitors of human USP30 deubiquitinase; Ubiquitin carboxyl-terminal hydrolase 30 (Homo sapiens), Q70CQ3; purified USP30, Ub-rhodamine cleavage fluorescence; inhibition, % at 25 µM; hit rate 5.3% among 47,000; AID 1645860, 2021
USP17 inh = inhibitors of human USP17 deubiquitinase | Ubiquitin carboxyl-terminal hydrolase 17-like protein 5 (Homo sapiens), A8MUK1 | purified USP17, Ub-rhodamine cleavage fluorescence, 3 h | inhibition, % at 50 µM | hit rate 6.5% among 47,000 | AID 1645855, 2021
Target sequence (A8MUK1 whole entry, looked up): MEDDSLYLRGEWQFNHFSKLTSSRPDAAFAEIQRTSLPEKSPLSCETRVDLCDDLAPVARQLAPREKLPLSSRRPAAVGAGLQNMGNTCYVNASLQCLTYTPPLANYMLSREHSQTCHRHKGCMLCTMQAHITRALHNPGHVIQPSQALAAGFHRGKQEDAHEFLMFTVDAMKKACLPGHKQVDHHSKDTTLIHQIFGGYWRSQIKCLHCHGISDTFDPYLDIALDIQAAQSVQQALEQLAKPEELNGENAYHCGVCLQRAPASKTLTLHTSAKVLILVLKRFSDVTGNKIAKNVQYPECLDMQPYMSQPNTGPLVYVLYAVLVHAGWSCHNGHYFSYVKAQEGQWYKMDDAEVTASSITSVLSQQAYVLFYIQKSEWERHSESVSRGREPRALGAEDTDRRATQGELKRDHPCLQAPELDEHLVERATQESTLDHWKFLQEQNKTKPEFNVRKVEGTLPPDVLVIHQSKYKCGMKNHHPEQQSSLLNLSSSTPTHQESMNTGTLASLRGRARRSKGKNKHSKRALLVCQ
Numbers without * were called inactive; . = not tested or not shown. Shown are actives, neighbours in structure and some others; about 11% of the full set was active somewhere. Cut-off read from the data, not from the text of the source: active = inhibition above about 30%; inactive = the rest.

SMILES | USP28 inh | OTUD3 block | USP30 inh | USP17 inh
CCc1cc(=O)oc2cc(OCC(=O)NC(c3ccccc3)c3ccccc3)ccc12 | 13.9 | 18.7 | 44.3* | 3.8
COc1ccc(OC)c(NC(=O)CS(=O)(=O)c2cn(CC(=O)N3CCC(C)CC3)c3ccccc23)c1 | 18.7 | 8.2 | 9.3 | 51.0*
O=C(Nc1ccccc1)N1CCCN(c2ccc(C(F)(F)F)cn2)CC1 | -7.8 | -7.2 | -8.4 | -10.7
CCCCN(C)C(=O)Cn1c(C2CC(=O)N(Cc3ccc(F)cc3)C2)nc2ccccc21 (stereo not drawn) | -7.2 | -6.6 | 4.8 | 48.2*
Cc1nn(C)c(NC(=O)Nc2ccc(F)cc2F)c1C1=CCCCC1 | -11.1 | -6.3 | -7.9 | 0.0
O=C(Nc1ccc2n[nH]nc2c1)c1ccc(Cl)c(Cl)c1 | 17.0 | 40.3* | 53.0* | 51.1*
O=C(CSc1nc2c(cnn2-c2ccccc2)c(=O)[nH]1)Nc1ccc(Cl)cc1F | 14.7 | 7.6 | 30.1* | -26.5
CC1(C(=O)NC2CCCCCC2)Cc2ccccc2C(=O)N1CCN1CCCCCC1 (stereo not drawn) | -24.4 | -45.4 | -137.5 | 0.1
Cc1ccc(NCc2cc3c(C(C)(C)C)nn(-c4ccc(Cl)cc4)c3[nH]c2=O)cc1 | 22.6 | 12.8 | -58.4 | 62.5*
Cc1nn(-c2ccccc2)c(C)c1C(=O)OCC(=O)Nc1cccc2ccccc12 | -0.8 | 2.9 | 10.8 | -3.1
COc1cc(C(=O)NC(C)c2ccc3c(c2)OCCO3)cc(OC)c1OC (stereo not drawn) | -2.3 | -4.1 | 8.2 | -13.2
O=C(Nc1ccccc1)N1CCCN(Cc2c(F)cccc2Cl)CC1 | 9.8 | 11.4 | 29.2 | 5.6
CCN(CC)c1ccc2nnc(CCC(=O)NC3CCCC3)n2n1 | 13.5 | 7.5 | 21.7 | 8.5
CC(NC(=O)COc1ccc2oc3ccccc3c2c1)c1ccccc1 (stereo not drawn) | -0.7 | -5.9 | 22.2 | 41.9*
CCn1cc(S(=O)(=O)NCc2ccccc2F)c2cccnc21 | 11.9 | -0.6 | -39.1 | 13.4
O=C(COc1ccc(C2Nc3ccccc3S(=O)(=O)N2Cc2ccccc2)cc1)N1CCCCC1 (stereo not drawn) | -4.8 | 0.4 | -2.6 | -9.3
Cc1ccc2nc(SCC(=O)NC3CCCCC3)[nH]c2c1 | 15.9 | 4.5 | 7.4 | 0.0
Cc1ccc(C(=O)N2CCN(CC(=O)Nc3nnc(-c4ccccc4C)s3)CC2)cc1 | 10.8 | 3.2 | 21.4 | 14.0
COc1cccc(-n2nnc(-c3nnc(-c4ccccc4C)o3)c2C)c1 | 1.8 | 7.7 | 48.8* | -1.7
c1cncc(-c2nc(Nc3ccc4c(c3)OCCO4)c3ccccc3n2)c1 | 43.7* | 9.8 | 52.8* | 42.0*
O=C(Nc1ccc2[nH]c(=O)[nH]c2c1)c1cc2c(s1)CCCCC2 | 13.9 | 14.4 | -62.5 | 25.8
COc1ccc(C)cc1NC(=O)Cn1c(C)cc(C)c1-c1nc(C(C)C)no1 | 7.4 | 12.3 | 30.6* | 23.8
Cn1cc(-c2nc(C3CCN(c4ncccn4)CC3)cc3c2ncn3C)cn1 | -94.5 | -32.2 | -134.8 | -100.9
COc1ccc(C(=O)CSc2nc3ccccc3n2C)c(F)c1 | -9.1 | -4.4 | -32.5 | -12.1
O=C(CCc1nnc2n(Cc3ccccc3)c(=O)c3ccccc3n12)NCCN1CCCC1 | -1.9 | -7.3 | -1.9 | -11.8
SMILES | USP28 inh | OTUD3 block | USP30 inh | USP17 inh
Cn1c(CCN2CCCCC2)nc2cc(NC(=O)c3ccc(Cl)cc3)ccc21 | 9.4 | 8.6 | -16.6 | 32.8*
CC(=O)c1cc2c(cc1NC(=O)c1cc(S(=O)(=O)N3CCCC3)cn1C)OCO2 | 0.5 | -1.9 | 9.9 | 18.8
Cc1ccnc(NC(=O)c2ccn(COc3ccc(F)cc3)n2)c1 | 13.5 | 2.8 | 40.0* | 10.4
CCc1ccc2nc(N(CCCn3ccnc3)C(=O)c3cccs3)sc2c1 | -1.1 | -11.1 | 46.0* | .
CCCCCCCCCCCC(O)CC(=O)N[C@@H](CC(C)C)C(=O)N[C@H](CCC(=O)O)C(=O)N[C@H]1C(=O)N[C@H]([C@@H](C)CC)C(=O)NC(CC(C)C)C(=O)N[C@H](CO)C(=O)N[C@@H](CC(C)C)C(=O)N[C@@H](CC(C)C)C(=O)N[C@H](CO)C(=O)N[C@@H](C(C)C)C(=O)O[C@@H]1C (stereo partly drawn) | 42.8* | 44.3* | -15.5 | 51.5*
Cc1cccc(NC(=O)Nc2ccc(C)n(CC(=O)N3CCCC(C)C3)c2=O)c1 (stereo not drawn) | 15.7 | 8.1 | 14.6 | 9.2
O=C(Nc1ccccc1)c1nc(-c2cn(-c3ccccc3)nn2)no1 | 19.4 | 0.3 | 41.4* | 16.8
Cc1ccc(CN2C(=O)C3(CC(=O)Nc4[nH]ncc43)c3ccccc32)cc1 (stereo not drawn) | 13.4 | 12.5 | 16.8 | -3.4
CC(=O)Nc1cc(NC(=O)CSc2nnc(-c3ccco3)c(-c3ccco3)n2)ccc1C | 3.3 | 14.3 | -103.0 | 46.0*
